Reference: the supplement of paper PMC4166925
± gives the standard deviation of the averaged measurements. In all, about 33,000 sequences were measured (“E-score (dimensionless, -0.5 to 0.5)”: median about -0.049, highest 2% from about 0.37 on). The list comes from a sample in which the highest values are over-represented; it also holds similar and randomly drawn sequences.

Tested on: T1, PmTbr T-box DNA-binding domain (GST fusion)
T1 sequence: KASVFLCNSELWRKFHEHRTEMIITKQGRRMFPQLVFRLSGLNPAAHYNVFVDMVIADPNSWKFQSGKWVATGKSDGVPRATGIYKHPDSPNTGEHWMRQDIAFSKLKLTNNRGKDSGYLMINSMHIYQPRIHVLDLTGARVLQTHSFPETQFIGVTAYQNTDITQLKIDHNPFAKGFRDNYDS
Assay: PBM E-score of 8-mer (E-score (dimensionless, -0.5 to 0.5)); Tbr is Tbrain of the sea star Patiria miniata (Pm) or the sea urchin Strongylocentrotus purpuratus (Sp); higher = stronger binding preference
Details: the construct has about 5 more residues each side
Description: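 Universal protein-binding microarray (Agilent AMADID 016060, 60-bp probes with a 35-bp variable region) incubated with 200 nM GST-fused Patiria miniata Tbr T-box DNA-binding domain (residues 272-466) in PBS pH 7.5. Scored for every ungapped 8-mer (given with its reverse complement) by the Universal PBM Analysis Suite as E-score (modified Wilcoxon-Mann-Whitney enrichment, range -0.5 to 0.5; >0.45 counts as bound) and Z-score of median probe intensity. Two replicate arrays (datasets 1 and 2).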

Sequence | PBM E-score of 8-mer
GAAGTGTC | 0.454 ± 0.0065
GTGTTAAA | 0.429 ± 0.021
ACACTTCT | 0.4266 ± 0.0042
ATTCTTTG | -0.109 ± 0.048
CCCTTGGA | -0.13 ± 0.033
ACTGATCG | -0.0574 ± 0.0033
AATAACAC | 0.339 ± 0.052
ACACGTGG | 0.307 ± 0.022
ATGACAAC | 0.241 ± 0.054
TCAAATGA | -0.203 ± 0.019
AACCTGCG | 0.0979 ± 0.006
CCACACCA | 0.29 ± 0.033
GCTCGCCC | -0.213 ± 0.052
GGGCGCAA | 0.0355 ± 0.036
CTAACATC | -0.1377 ± 0.00032
ACGCTAAC | 0.257 ± 0.056
GATCACAC | 0.451 ± 0.014
AAACCTTG | -0.132 ± 0.0072
TGTGAACA | 0.4216 ± 0.0014
GACTCGAC | 0.0517 ± 0.016
ATGAGCAG | -0.0322 ± 0.034
AACTTAAT | -0.0144 ± 0.063
CTTACACA | 0.277 ± 0.012
CCTGAGAG | 0.208 ± 0.03
AATTACCG | 0.0948 ± 0.036

Sequence | PBM E-score of 8-mer
ACACACCC | 0.327 ± 0.015
ACCGTGTG | 0.218 ± 0.0082
AAGTTTCT | 0.101 ± 0.091
AAGTGTAG | 0.147 ± 0.012
ATGACACG | 0.312 ± 0.017
AAAAGGTC | -0.0764 ± 0.033
AGTGTGAG | 0.4585 ± 0.0031
ATCGCGAT | 0.38 ± 0.014
CTTGTCAA | 0.305 ± 0.034
CAAACCCC | -0.155 ± 0.069
CTGTGAGA | 0.314 ± 0.0081
GACCTGCC | 0.148 ± 0.0062
CGGTCAAC | -0.0198 ± 0.048
GCAGGGGC | -0.193 ± 0.12
CACACCGG | 0.135 ± 0.057
AACCTCTG | -0.151 ± 0.032
CACGCAAC | 0.024 ± 0.02
ATTACACC | 0.349 ± 0.0023
CACTATAC | 0.132 ± 0.073
CTCCTCAG | -0.0996 ± 0.015
CCTTGCGA | 0.243 ± 0.012
ACTAGCAC | 0.381 ± 0.013
ACGTGCCG | 0.221 ± 0.02
AGTTGACG | 0.153 ± 0.053
AAGAACCC | -0.192 ± 0.042

Sequence | PBM E-score of 8-mer
AAAGGTCA | -0.303 ± 0.043
AGCTAACG | 0.157 ± 0.031
CACACCTA | 0.476 ± 0.009
ACCTTAAC | 0.0595 ± 0.0064
GAAATTAA | -0.113 ± 0.044
AGCCATAG | -0.0194 ± 0.015
CACCTCCG | 0.447 ± 0.0095
CAGGTGGC | 0.364 ± 0.018
ACACGTGC | 0.387 ± 0.023
GCCATGTA | -0.101 ± 0.045
CACCCCCG | 0.216 ± 0.014
ACTGACAC | 0.379 ± 0.012
CGATAAGC | 0.124 ± 0.049
AGTGCGAT | 0.427 ± 0.0052
CGTAAACG | 0.0455 ± 0.046
CACGACAC | 0.314 ± 0.0061
CGGGCAAG | -0.0794 ± 0.036
ACAAGGTA | -0.0243 ± 0.03
GGTGCGAC | 0.462 ± 0.017
ATGTGCCC | -0.0261 ± 0.068
CTCCGTCC | -0.281 ± 0.02
GATTCACC | -0.167 ± 0.0053
AAGTGTGT | 0.34 ± 0.03
CCGCTACG | -0.186 ± 0.064
CTTCGCGA | 0.277 ± 0.011

Sequence | PBM E-score of 8-mer
GGATTAAC | 0.0329 ± 0.085
GGCGCGAA | 0.4607 ± 0.0017
GATCACGC | 0.287 ± 0.017
CTAGGTCC | -0.13 ± 0.071
CTGTGTTA | 0.158 ± 0.045
ACGCGTGC | 0.14 ± 0.034
GACATCGA | -0.0159 ± 0.0023
CACCTGCA | 0.4 ± 0.0099
ATTCCCAG | -0.25 ± 0.009
ATCACCCA | 0.276 ± 0.021
CGACCTGC | 0.196 ± 0.043
GAAGGTAA | 0.00393 ± 0.033
GTCCCCAA | -0.071 ± 0.1
ATTTCGCA | 0.378 ± 0.0045
CGGCAAAC | -0.0247 ± 0.012
CTTGCACA | 0.148 ± 0.026
CTCGCACC | 0.4721 ± 0.0042
ACGTACTC | 0.061 ± 0.028
CCAGTTCA | -0.052 ± 0.044
ATCACCTG | 0.379 ± 0.019
ACACTCCG | 0.3818 ± 0.0019
CACCCCCC | 0.165 ± 0.06
CGACGCAC | -0.0252 ± 0.048
GAGTGTGA | 0.4754 ± 0.0017
AGCGGGTG | 0.308 ± 0.017

Sequence | PBM E-score of 8-mer
CAACACTA | 0.323 ± 0.04
CTCGATCA | 0.0196 ± 0.0013
GTCGCCAC | 0.326 ± 0.0074
AGGCACGG | -0.0977 ± 0.04
GACGCGAA | 0.126 ± 0.066
GTGCGATA | 0.4351 ± 0.0025
AGCTGGGC | -0.222 ± 0.056
GAGACACA | 0.053 ± 0.046
ACAGCGCA | -0.0538 ± 0.03
AGCGAATA | 0.0489 ± 0.053
AATGTGGC | 0.163 ± 0.0047
GAGTGTCA | 0.436 ± 0.0041
CATGTGTC | 0.309 ± 0.03
CGAGGAGC | -0.0722 ± 0.028
AATCAACA | 0.231 ± 0.033
CTTCACGC | 0.356 ± 0.04
CGATCCAG | -0.0702 ± 0.018
GCTGGTTA | -0.0863 ± 0.064
ATTGTTAC | 0.194 ± 0.057
CTGGCTTA | -0.275 ± 0.025
AAATAACC | 0.0174 ± 0.057
CATGACAA | 0.204 ± 0.047
CCATGAGC | -0.138 ± 0.16
ATTGGCGA | 0.156 ± 0.027
CTAGTAAG | -0.0596 ± 0.04

Sequence | PBM E-score of 8-mer
ATCTCACC | 0.409 ± 0.0061
GTAGGTTA | -0.189 ± 0.025
CCTGGCAC | 0.371 ± 0.019
GCTTCACC | 0.0106 ± 0.012
CGACTTGC | 0.161 ± 0.025
ACAAGACC | 0.0576 ± 0.017
CACACACG | 0.181 ± 0.059
TGCTAACA | 0.369 ± 0.041
ATCTCTCA | 0.226 ± 0.023
AGTAACAC | 0.393 ± 0.025
CAAGCATG | -0.0451 ± 0.032
CAGCGTGA | 0.266 ± 0.0088
CGTGTGGA | 0.284 ± 0.0037
AGCAACAC | 0.383 ± 0.0078
CACACATA | 0.365 ± 0.021
CCAGCTGA | -0.0424 ± 0.022
AGGTGTCC | 0.45 ± 0.0092
GTAACACA | 0.3374 ± 0.0018
GCTGTTAC | 0.0246 ± 0.042
ACCACCTA | 0.205 ± 0.0085
GCTTTCTA | -0.0965 ± 0.11
ACGTGTTC | 0.2198 ± 0.001
TACACATA | 0.115 ± 0.032
GGTGACAA | 0.47312 ± 1.4e-05
TAGTGACA | 0.398 ± 0.0059

Sequence | PBM E-score of 8-mer
ACGTGTGG | 0.362 ± 0.017
ACCACCCG | 0.189 ± 0.017
GATATACC | -0.114 ± 0.031
CTGTGAAC | 0.356 ± 0.0043
GGCAACGA | 0.0835 ± 0.033
CGGTGTGC | 0 ± 0.12
GCGTGAAC | 0.405 ± 0.021
CTTTATGA | -0.00777 ± 0.018
AGTCGAGG | 0.0125 ± 0.11
ACTTTTAC | -0.0251 ± 0.02
AACACATA | 0.373 ± 0.0082
CTGGGCCA | -0.217 ± 0.042
CTGTCAGA | 0.211 ± 0.014
TACTTGAA | -0.262 ± 0.037
AGGCGTAG | 0.0703 ± 0.0097
GGCAACAA | 0.05 ± 0.0035
AAGTGAAA | 0.154 ± 0.056
GCCTCTGA | 0.0009 ± 0.067
GTATCCAC | 0.0223 ± 0.03
ACCTAAGT | 0.0966 ± 0.0054
ACACCTGT | 0.472 ± 0.00061
TGAGCAAA | 0.0705 ± 0.069
GTTCGAAA | -0.132 ± 0.091
CCGCGAAC | 0.271 ± 0.036
